Measurements taken from PubChem BioAssay AID1942 (Johns Hopkins Ion Channel Center, 2009).
Screen size: about 2,400 compounds; about 580 (24%) were called active.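 The calls were made as follows: active = activity change at or above the mean plus 3 SD of buffer wells without dofetilide, per plate; inactive = the rest.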 A selection follows.

molecular target: Potassium voltage-gated channel subfamily KQT member 2 (Rattus norvegicus) (UniProt O88943); assay: rat KCNQ2 channel activation by compounds alone, confirmation, counter-screen for hERG block protector project, cell-based, CHO, FluxOR thallium flux (AID 1942); settings: CHO-KCNQ2 cells, FluxOR thallium flux fluorescence; at 10 µM; active compounds read high;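 also: normalized value minus buffer-control mean plus three SD of buffer wells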
Sequence (O88943 whole entry, looked up): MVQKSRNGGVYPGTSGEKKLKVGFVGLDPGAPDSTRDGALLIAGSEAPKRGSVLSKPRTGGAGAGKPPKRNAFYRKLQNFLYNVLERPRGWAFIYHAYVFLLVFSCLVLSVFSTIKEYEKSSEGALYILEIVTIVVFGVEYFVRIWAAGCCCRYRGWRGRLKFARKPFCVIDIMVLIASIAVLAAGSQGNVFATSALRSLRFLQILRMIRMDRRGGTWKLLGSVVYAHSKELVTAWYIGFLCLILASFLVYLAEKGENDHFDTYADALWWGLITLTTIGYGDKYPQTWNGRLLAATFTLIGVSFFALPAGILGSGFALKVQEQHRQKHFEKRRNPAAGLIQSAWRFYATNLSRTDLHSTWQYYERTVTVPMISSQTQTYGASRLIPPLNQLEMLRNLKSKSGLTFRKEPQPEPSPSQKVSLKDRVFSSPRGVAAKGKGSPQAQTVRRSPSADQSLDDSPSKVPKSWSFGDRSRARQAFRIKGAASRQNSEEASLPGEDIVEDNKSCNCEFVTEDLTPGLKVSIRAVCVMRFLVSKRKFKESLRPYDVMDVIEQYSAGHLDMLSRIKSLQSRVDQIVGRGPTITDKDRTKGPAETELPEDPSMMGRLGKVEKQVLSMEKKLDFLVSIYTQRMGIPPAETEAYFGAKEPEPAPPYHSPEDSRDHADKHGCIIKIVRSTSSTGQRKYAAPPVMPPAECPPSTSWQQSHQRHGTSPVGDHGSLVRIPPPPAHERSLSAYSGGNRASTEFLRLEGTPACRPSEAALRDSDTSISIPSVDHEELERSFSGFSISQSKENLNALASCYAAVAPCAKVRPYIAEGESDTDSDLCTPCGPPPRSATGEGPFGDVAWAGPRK

Row | SMILES | activity change, less the hit threshold
1 | C/C(=N\NC(=S)Nc1c(C)cccc1C)c1cc2ccccc2o1 | -16.4% (inactive)
2 | O=c1c(Cc2ccccc2)c(O)nc2n1CCCS2 | -10.3% (inactive)
3 | CCOC(=O)N1CCN(C(=O)CSc2nc3c([nH]c4ccccc43)c(=O)n2CC)CC1 | -17.8% (inactive)
4 | COc1ccc(C(=O)NC(=S)NCCO)cc1Br | -13.1% (inactive)
5 | Cc1ccc(Oc2ccc(OCC(=O)NC(CC(C)C)C(=O)O)cc2)cc1 (stereo unspecified) | -14.9% (inactive)
6 | Cn1c(=O)cc(-c2ccccc2)c2ccccc21 | -20.4% (inactive)
7 | CNC(=O)c1cc(C(=O)c2ccc(F)cc2C(F)(F)F)c[nH]1 | -11.8% (inactive)
8 | Cc1cccc(C(=O)NC(=S)N2CCc3ccccc3C2)c1 | 20.8% (active)
9 | C/C(=C/CCC(C)[C@H]1CC[C@@]2(C)C3=C(CC[C@]12C)[C@@]1(C)CCC(=O)C(C)(C)[C@@H]1CC3)C(=O)O (stereo partly specified) | -36.3% (inactive)
10 | COc1ccc(C(=O)CC(=O)C(=O)Nc2ccccc2C(F)(F)F)cc1 | 7.4% (active)
11 | Cc1cc2c(cc(C(=O)OC(C(=O)NCc3ccco3)C(C)C)n2C)o1 (stereo unspecified) | -16.3% (inactive)
12 | Nc1ncnc(NC2CCS(=O)(=O)C2)c1[N+](=O)[O-] (stereo unspecified) | -11.2% (inactive)
13 | CCOC(=O)C1=C(O)c2ccccc2C(=O)/C1=C\c1ccc(CC)cc1 | -1.8% (inactive)
14 | COC(=O)C1=C(C)N(CC2CCCO2)C(=O)/C1=C\c1ccc(O)cc1 (stereo unspecified) | -0.1% (inactive)
15 | Oc1c(Cl)cc(Cl)cc1C=Nc1ccc(Br)cc1 | 38.8% (active)
16 | O=C(O)c1ccccc1NC(=O)c1cc2ccccc2oc1=O | -5.1% (inactive)
17 | COc1ccc(CN2CCn3ncc(C(=O)Nc4ccccc4)c3C2=O)cc1 | -13.1% (inactive)
18 | Cc1nnc(NC(=O)CN2CCN(Cc3ccc(F)cc3Cl)CC2)s1 | -27.8% (inactive)
19 | CCOC(=O)NC(=S)Nc1ccc(C(C)(C)C)cc1Br | 2.1% (active)
20 | CCc1ccc2[nH]c(=O)c(-c3ccccc3)c(O)c2c1 | -20.4% (inactive)
21 | S=c1nc[nH]c2c1sc1nc(N3CCOCC3)c3c(c12)CCCC3 | 43.5% (active)
22 | COc1ccc(-c2nc(=S)c3ccc4ccccc4c3[nH]2)cc1 | 51.5% (active)
23 | C/C(=C\C(=O)c1ccccc1)NNC(=O)c1ccc(Cl)cc1 | -3.2% (inactive)
24 | O=C(/C=C/c1ccccc1)CC(=O)c1ccccc1O | -15.2% (inactive)
25 | C/C(=N\NC(N)=S)c1cccnc1 | -17.7% (inactive)
26 | O=[N+]([O-])c1ccc(-c2ccc(/C=N/n3cnnc3)o2)c(Br)c1 | -11.4% (inactive)
